# Compounds without any hit were thinned out: in the full panel of roughly 83,000, 20% have a hit.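 The endpoint reported here, percent growth, reads 100 for growth as untreated, 0 for no net growth and -100 for all cells dead.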 A number with no mark means an inactive call. Calls of active or inactive are those of the source. The calls were made as follows: active = growth percent below 10; inactive = the rest.
# Key:
# Experiment in all cases: NCI-60 one-dose screen, 48 h (100 = growth as untreated, 0 = no growth, -100 = all killed)
# Settings in all cases: 10 µM unless noted
# DU-145 prostate = tested on: DU-145 prostate
# K-562 leukemia = tested on: K-562 leukemia
# MALME-3M melanoma = tested on: MALME-3M melanoma
# MDA-MB-231 breast = tested on: MDA-MB-231 breast
# RXF 393 renal = tested on: RXF 393 renal
# SF-268 CNS = tested on: SF-268 CNS
# SF-295 CNS = tested on: SF-295 CNS
# SF-539 CNS = tested on: SF-539 CNS
# UACC-257 melanoma = tested on: UACC-257 melanoma
# M14 melanoma = tested on: M14 melanoma
# HCT-15 colon = tested on: HCT-15 colon
# HT29 colon = tested on: HT29 colon
# SNB-75 CNS = tested on: SNB-75 CNS
# SNB-19 CNS = tested on: SNB-19 CNS
# U251 CNS = tested on: U251 CNS
# PC-3 prostate = tested on: PC-3 prostate
# SK-MEL-5 melanoma = tested on: SK-MEL-5 melanoma
# UACC-62 melanoma = tested on: UACC-62 melanoma
# LOX IMVI melanoma = tested on: LOX IMVI melanoma
# SK-MEL-28 melanoma = tested on: SK-MEL-28 melanoma
SMILES,growth (DU-145 prostate),growth (K-562 leukemia),growth (MALME-3M melanoma),growth (MDA-MB-231 breast),growth (RXF 393 renal),growth (SF-268 CNS),growth (SF-295 CNS),growth (SF-539 CNS),growth (UACC-257 melanoma),growth (M14 melanoma),growth (HCT-15 colon),growth (HT29 colon),growth (SNB-75 CNS),growth (SNB-19 CNS),growth (U251 CNS),growth (PC-3 prostate),growth (SK-MEL-5 melanoma),growth (UACC-62 melanoma),growth (LOX IMVI melanoma),growth (SK-MEL-28 melanoma)
CN(C)CCCOc1ccc(C(=C(c2ccccc2)C2CCCC2)c2ccc(OCCCN(C)C)cc2)cc1,-99% (active),-4.67% (active),-89.6% (active),-86.4% (active),-83.1% (active),-81.9% (active),-82% (active),-89.4% (active),-88.7% (active),-80.7% (active),-89.2% (active),-86.3% (active),-66.1% (active),-80.4% (active),-74.4% (active),-65.5% (active),-95.7% (active),-91.6% (active),-84.3% (active),-96.4% (active)
FC(F)(F)c1cc(Br)cc(-c2cc(-c3ccc4c(c3)OCCO4)[nH]n2)c1,23.8%,14.6%,48.4%,1.68% (active),31.6%,41.7%,12.3%,-5.31% (active),80.4%,20.1%,15.7%,6.74% (active),5.38% (active),34.3%,23.1%,37%,–,40.2%,19%,68.3%
O=C(CCCCCCNC(=O)C(O)(O)C(F)(F)F)Nc1nc2ccccc2s1,6.73% (active),11.2%,14.4%,23.5%,-47.3% (active),8.81% (active),-36.5% (active),10.5%,8.93% (active),14.5%,6.75% (active),6.91% (active),38.9%,17%,-35.4% (active),34.6%,-72.5% (active),-62.7% (active),-81.3% (active),-4.84% (active)
CC(C)(C)OC(=O)NCc1ccc(CNc2c([N+](=O)[O-])cnc3ccccc23)cc1,77.4%,28.5%,86.4%,72.8%,105%,77%,33.4%,82.8%,49%,76%,74%,83.8%,57.1%,70.8%,87.4%,68.9%,2.87% (active),58.4%,35.4%,89.4%
CCNCCOc1ccc(/C(=C(/CC)c2ccc(Cl)cc2)c2ccc(OCCCN(C)C)cc2)cc1,-91.7% (active),0.0244% (active),-85.1% (active),-87.2% (active),-92.1% (active),-66.7% (active),-85.8% (active),-93.9% (active),-82.8% (active),-86.9% (active),-84.8% (active),-36.4% (active),-71.1% (active),-86% (active),-70.7% (active),-56.4% (active),–,-90% (active),-89.2% (active),-94.3% (active)
Cc1csc(/N=C(N)/N=C(\N)c2cccc(Br)c2)n1,105%,57%,97.7%,96%,94.1%,91.7%,94.1%,92.6%,102%,86.6%,67%,97.4%,72.8%,79.2%,91.5%,87.9%,97.6%,74.5%,90.4%,92.1%
COc1ccc(N2CCN(C3=C(Cl)C(=O)c4ncccc4C3=O)CC2)cc1,5.58% (active),6.59% (active),23.7%,62.5%,15.2%,86%,108%,89.6%,24.6%,45.6%,17.1%,87.3%,85.2%,94.7%,90.9%,68.1%,–,69.3%,21%,78.3%
Fc1cc(F)cc(NNC(=S)c2ccccc2)c1,58%,29.4%,85.3%,66.5%,-11% (active),55%,52.5%,66.6%,73.8%,30.2%,28.2%,101%,70.9%,61.7%,28.9%,22%,–,31.8%,44.8%,48.9%
COc1cc(NC(=O)Nc2cccc(-c3cc(=O)c4c(OC)c(OC)c(OC)cc4o3)c2)cc(OC)c1OC,39.2%,40%,52.6%,47.3%,15.2%,49.4%,47.1%,47.9%,74.1%,55.3%,32.7%,46%,-0.583% (active),46.9%,27.5%,44.8%,–,48.4%,24.7%,53.5%
CC1(C)CC[C@]2(C(=O)NCCCCCCN(CCCN)CCCN)CC[C@]3(C)C(=CC[C@@H]4[C@@]5(C)CC[C@H](O)C(C)(C)[C@@H]5CC[C@]43C)[C@@H]2C1,107%,109%,103%,93.7%,113%,97.2%,105%,102%,97.6%,105%,105%,110%,95.5%,96.5%,94%,103%,–,88.1%,98.1%,107%
C#CCOc1ccc(-c2csc(NC(=O)C=C)n2)cc1NS(=O)(=O)c1cccc2c(N(C)C)cccc12,44.6%,9.26% (active),62.5%,31.7%,-6.3% (active),64.7%,66.8%,3.55% (active),68.6%,31.9%,-9.26% (active),12.6%,1.15% (active),71.2%,47.7%,53.6%,–,37.1%,-91% (active),14.9%
Cc1cc(NS(=O)(=O)c2ccc(NC(=O)CSc3nc4ccccc4c(=O)n3-c3ccccc3)cc2)no1,108%,54.1%,94.7%,98.7%,93.8%,98.9%,99.2%,95.3%,98.4%,90.3%,106%,104%,77.3%,94.2%,100%,95%,98.4%,88.6%,94.1%,95.9%
COc1ccc(-c2c(C(N)=O)c(N)n(Cc3nc4ccccc4[nH]3)c(=O)c2C#N)c(OC)c1,112%,101%,93.2%,92.1%,117%,102%,104%,97.9%,112%,102%,98.4%,113%,88.3%,98.7%,97.2%,97.4%,97.3%,91.6%,96.4%,109%
COc1ccc([C@@H]2C(=O)N(c3cc(OC)c(OC)c(OC)c3)[C@H]2c2ccc(OC)c(O)c2)cc1,10.9%,12.7%,69.5%,28.8%,16.7%,25.2%,17.9%,5.74% (active),56.6%,12.6%,10.8%,-12% (active),43.1%,29.7%,19.3%,29.8%,–,29.2%,19.4%,67.8%

# Reference: PubChem BioAssay (NCI)
